Reference: PubChem BioAssay AID588354 (The Scripps Research Institute Molecular Screening Center, 2011)
About 430 (0.12%) of roughly 360,000 compounds were called active. This is one part of a sample in which actives are shown more often than they occur. Values without a mark were called inactive.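 Rule for the calls: active = inhibition above the campaign mean plus 3 SD, with each screening campaign given its own cutoff (cut at about 60% in these data); inactive = the rest.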

Molecular target: Nuclear receptor coactivator 1 (Homo sapiens) (UniProt Q15788)
Experiment: NCOA1 GAL4-fusion reporter inhibition – cell-based, luminescence, primary screen (AID 588354);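 note: 0% = DMSO treated cells and 100% = gossypol at 36 µM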
Details: HEK293 GAL4-SRC1 luciferase reporter, at 3.6 µM, active compounds read high

Chain of Nuclear receptor coactivator 1 (Homo sapiens) (Q15788 whole entry, looked up, the tested form may be a part): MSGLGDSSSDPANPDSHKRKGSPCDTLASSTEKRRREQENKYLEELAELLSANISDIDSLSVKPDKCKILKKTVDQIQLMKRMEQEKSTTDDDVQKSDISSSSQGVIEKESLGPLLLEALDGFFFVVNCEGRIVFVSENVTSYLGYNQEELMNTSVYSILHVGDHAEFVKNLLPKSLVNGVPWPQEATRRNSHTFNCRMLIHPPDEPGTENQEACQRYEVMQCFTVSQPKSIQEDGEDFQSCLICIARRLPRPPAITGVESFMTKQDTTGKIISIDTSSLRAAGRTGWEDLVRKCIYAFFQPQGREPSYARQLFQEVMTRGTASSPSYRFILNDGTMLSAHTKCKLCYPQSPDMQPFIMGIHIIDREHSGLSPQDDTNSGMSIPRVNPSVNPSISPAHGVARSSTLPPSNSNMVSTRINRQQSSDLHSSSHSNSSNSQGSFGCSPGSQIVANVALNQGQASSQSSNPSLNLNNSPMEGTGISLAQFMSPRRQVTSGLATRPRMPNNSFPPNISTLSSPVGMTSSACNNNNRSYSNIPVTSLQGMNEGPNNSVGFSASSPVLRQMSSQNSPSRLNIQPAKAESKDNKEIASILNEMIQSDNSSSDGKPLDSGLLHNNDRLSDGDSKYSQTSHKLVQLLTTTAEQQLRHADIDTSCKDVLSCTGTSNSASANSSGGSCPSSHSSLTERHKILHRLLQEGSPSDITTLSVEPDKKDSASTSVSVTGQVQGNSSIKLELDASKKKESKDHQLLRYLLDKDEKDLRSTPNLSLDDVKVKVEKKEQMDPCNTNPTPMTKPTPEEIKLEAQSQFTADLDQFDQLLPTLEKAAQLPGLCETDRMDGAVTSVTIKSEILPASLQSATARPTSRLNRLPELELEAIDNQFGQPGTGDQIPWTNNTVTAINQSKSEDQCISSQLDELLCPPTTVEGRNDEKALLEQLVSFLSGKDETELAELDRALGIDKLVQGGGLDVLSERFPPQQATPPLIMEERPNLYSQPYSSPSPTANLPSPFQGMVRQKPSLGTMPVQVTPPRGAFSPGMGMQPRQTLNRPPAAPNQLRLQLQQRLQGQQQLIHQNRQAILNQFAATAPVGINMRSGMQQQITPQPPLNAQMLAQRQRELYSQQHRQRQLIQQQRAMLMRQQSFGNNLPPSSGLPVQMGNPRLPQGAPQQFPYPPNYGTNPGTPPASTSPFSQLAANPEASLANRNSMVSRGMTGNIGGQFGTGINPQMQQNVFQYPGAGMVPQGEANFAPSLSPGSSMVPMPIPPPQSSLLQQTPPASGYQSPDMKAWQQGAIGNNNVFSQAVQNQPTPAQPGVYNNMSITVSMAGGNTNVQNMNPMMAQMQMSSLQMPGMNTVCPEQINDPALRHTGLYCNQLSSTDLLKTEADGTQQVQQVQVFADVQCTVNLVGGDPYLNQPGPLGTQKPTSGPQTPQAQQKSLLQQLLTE

Compound | inhibition
C[C@H]1CN([C@@H](C)CO)C(=O)c2cc(-c3cccc(F)c3)cnc2O[C@@H]1CN(C)S(C)(=O)=O | 4.48%
COc1ccc(S(=O)(=O)N2CCN(C(=O)N(C)C)C2C)cc1 (stereo not given) | -47.2%
CC(OC(=O)c1ccc(-n2cnnn2)cc1)C(=O)NCc1ccccc1 (stereo not given) | -1.03%
CC(NC(=O)c1ccccc1C(=O)O)c1ccc(-n2ccnc2)cc1 (stereo not given) | -1.09%
O=C(CCCN=C1NS(=O)(=O)c2ccccc21)OCC(=O)c1ccc(F)c(F)c1 | -0.01%
CCc1ccc(C(=O)N2CCN(S(=O)(=O)c3sc(C(=O)O)c(C)c3C(=O)O)CC2)cc1 | -9.2%
CC1CN(c2nc(-c3ccccc3)nnc2-c2ccccc2)CC(C)O1 (stereo not given) | 10.6%
CCN(Cc1ccccc1)C(=O)CSc1nc(C)cc2c1C(=O)OC2 | -20%
O=C(Nc1cccc2c1CCCC2)C1CCN(C(=O)NC2CCCCC2)CC1 | 3.24%
CCOC1=C2CN(S(=O)(=O)c3ccc(C)cc3)[C@H](c3cccs3)C[C@H]2[C@H]2C(=O)N(c3ccccc3)C(=O)[C@H]2C1 | 0.21%
COC(=O)c1ccc(N2CCOCC2)c(NC(=O)c2ccc(Br)o2)c1 | 3.93%
C=CCn1c(SCc2cc(C(=O)OC)c(C)o2)nnc1-c1ccncc1 | -8.14%
CC(C)CCNC(=O)C(C)N(C(=O)Cn1nnc(-c2ccc(F)cc2)n1)C1CCCC1 (stereo not given) | 5.49%
O=C(O)c1n[nH]nc1-c1ccccc1 | 10.2%
O=S(=O)(NCc1ccc2c(c1)OCO2)c1cccc2nsnc12 | -3.02%
O=C(O)COCC(=O)NCc1csc2ccc(Cl)cc12 | 11.9%
CCCCNS(=O)(=O)c1ccc2nc(SCC(=O)Nc3cc(C)cc(C)c3)[nH]c2c1 | 12%
c1ccc2cc3c(NCCN4CCOCC4)ccnc3cc2c1 | 61.6% (active)
CC1(NC(=O)CCS(=O)(=O)c2ccc(Cl)cc2)CCS(=O)(=O)C1 (stereo not given) | -3.53%
Cc1cc(C)nc(-n2ncc3c2CC(c2ccc(C(C)C)cc2)CC3=O)n1 (stereo not given) | -16.7%
Cc1ccc(CSCC2Nc3ccc(C(=O)N4CCN(c5ccc(F)cc5)CC4)cc3NC2=O)cc1 (stereo not given) | 2.74%
COc1ccc(Nc2ncnc3ccc(Br)cc23)c(OC)c1 | 81.9% (active)
C=CCC1(CC=C)CCCN1C(=O)c1cc(COc2ccc(-n3cncn3)cc2)on1 | -1.06%
Cc1cc(C)c2c(c1)c(C)cc1nnc(SCC(=O)NCc3ccco3)n12 | -10.2%

Compound | inhibition
Cc1ccc(C)c(OCc2cc(C(=O)N3CCN(c4cnccn4)CC3)no2)c1 | -12.1%
CC(C)CCNC(=O)CCNS(=O)(=O)c1ccc(Cl)cc1 | -13%
O=C(O)C1C2CC2CN1C(=O)c1ccc(Cl)cc1Cl (stereo not given) | 10.7%
CC(CCn1cccn1)NC(=O)CCc1nnc(CCc2ccccc2)o1 (stereo not given) | 11.7%
CCn1nc(C(=O)Nc2ccc(N3CCOCC3)cc2)c2ccccc2c1=O | -1.53%
COc1ccc(CNC(=O)CN2C(=O)c3ccccc3S2(=O)=O)cc1 | 2.81%
Clc1ccc(Cn2ncc3c(NCc4cccnc4)ncnc32)cc1 | -4.66%
Cc1cc2c(cc1C)N(Cc1ccccc1)C1=NCCCN12 | 21.9%
C=CCN1C=C(C(=O)c2ccccc2)C(=O)CC1 | -2.55%
Clc1ccc2nc(CSc3ccccc3)cn2c1 | -91.3%
O=C(NCc1ccccc1)C(c1ccco1)N(C(=O)c1csnn1)c1ccccc1F (stereo not given) | -7.13%
CS(=O)(=O)Nc1ccccc1C(=O)OCC(=O)NC1CC1 | -13.3%
O=C(Nc1cc2c3c(c1)C1CCCC1CN3CC1CCCC21)c1ccc([N+](=O)[O-])cc1 (stereo not given) | -2.56%
CC(C)(C)c1nc2ccccc2c(=O)n1N1C(=O)c2ccccc2C1=O | 6.03%
CCc1ccnc(NS(=O)(=O)c2ccc3c(c2)OCCO3)c1 | -6.15%
CN(Cc1cccs1)C(=O)CN1C(=O)c2ccccc2S1(=O)=O | -19.1%
CCN(C(=O)COC(=O)CCOc1cccc(C)c1)c1c(N)n(Cc2ccccc2)c(=O)[nH]c1=O | 4.13%
CN(C)c1ccc(CSc2ccccc2)cc1 | -41.4%
CC1(C)CC(CNCCC(c2ccc(F)cc2)c2ccco2)CCO1 (stereo not given) | 12.7%
CCOP1(=O)C=C(C(C)(C)C)OC1c1ccc(F)cc1 (stereo not given) | -6.16%
Cc1cc(NCc2cccnc2)no1 | 25.1%
CC(C)c1cccc(C(C)C)c1Nc1cn[nH]c1 | -5.74%
COc1ccc(NC(=O)CN(C)C(=O)CNC(=O)C2CCCCC2)cc1 | 6.97%
CCN(CC)S(=O)(=O)c1ccc(N2CCN(C)CC2)c(NC(=O)Nc2ccccc2F)c1 | -0.49%

Compound | inhibition
COc1ccc(CNC(=O)COC(=O)c2sccc2C)cc1OC | 2.6%
N#CCCN(C(=O)Nc1ccc(Cl)c(Cl)c1)C1CCCCC1 | 4.76%
CCOc1ccc(S(=O)(=O)N2CCN(C(=O)c3oc4ccccc4c3C)CC2)cc1 | -3.94%
CC(C)(C)c1ccc(Oc2ccc(N)cc2)cc1 | 74% (active)
Cc1[nH]c(C)c(S(=O)(=O)N2CCC(C)CC2)c1C(=O)N1CCCC1 | 0.69%
COc1cc(OC)cc(-c2cc3ccc(F)cc3cn2)c1 | -60%
C=CC[C@H](CC(=O)OC(C)(C)C)C(=O)OC[C@H]1CCCN1C(=O)[C@H](CC=C)CC(=O)N(CCO)Cc1ccccc1 | -0.47%
COCCn1nnnc1CN1CCC(NC(=O)Nc2cccc(OC)c2)CC1 | 0.56%
Cc1ccc(NC(=O)CN2CCC3(O)CCCCC3C2c2ccc3c(c2)OCO3)c(C)c1 (stereo not given) | 5.71%
Cc1cccc(C)c1Cn1c(C)c(C(=O)NCc2cccc(Cl)c2)sc1=O | -0.2%
COCCn1c(N)c(NCc2ccccc2)c(=O)[nH]c1=O | -11.5%
CCCCN(C(=O)CCNC(=O)NC12CC3CC(CC(C3)C1)C2)c1c(N)n(CCCC)c(=O)[nH]c1=O | 4.35%
CCCNC(=O)C1(C)CCN(C(=O)c2ccccc2OC(F)(F)F)C1 (stereo not given) | -5.22%
CCCCOC(=O)NCN1C(=O)C2C3C=CC(C3)C2C1=O (stereo not given) | 1%
CC1CC(NC(=S)N(C)C)CC(C)(C)C1 (stereo not given) | 0.06%
COc1cc(CN2CCNC(=O)C2CC(=O)NCCc2ncccc2C)cc(OC)c1 (stereo not given) | 14.8%
S=C(Cc1ccc(Cl)cc1)N1CCOCC1 | -5.3%
O=C(NCc1ccccc1Cl)C1CCCN1S(=O)(=O)c1ccc(F)cc1 (stereo not given) | -10.6%
O=C(COC(=O)CCOc1ccccc1)Nc1cc(S(=O)(=O)N2CCCCC2)ccc1Cl | -9.87%
CCOc1ccc(CNC(=O)C2CC(=O)N(C3CCCC3)C2)cc1OC (stereo not given) | -4.04%
CN1CCN(C(=O)C(=O)c2cn(CC(=O)N3CCCC3)c3ccccc23)CC1 | -22.3%
COc1ccccc1C(=O)NC(=O)COC(=O)c1ccco1 | 3.45%
